This is one part of the list. A number with no mark means an inactive call. Calls of active or inactive are those of the source.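 How the source made its calls: active means inhibition above the mean of stimulated solvent-only control wells plus 3 SD (cut at about 22% in these data); inactive means the rest.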

This experiment can be described thus: CNGC cAMP sensor activity inhibitors, counter-screen for NPY-Y1 potentiator/agonist project, cell-based, HEK293-CNG parental, membrane potential fluorescence, Y1 set (AID 1704).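 Further: 0% = isoproterenol-stimulated DMSO wells and 100% = unstimulated DMSO wells.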 The note with it: isoproterenol cAMP, at 3.6 µM, hits give high values. (A counterscreen serves to expose hits that act by an unwanted route or on another target.)
As for `CSc1nc(-c2ccco2)nn1C(=O)c1ccccc1Cl`, the inhibition – broadly, the change of the read-out against control, counted positive when it falls – is 12.3%.
The same measure for `COC(=O)c1sc(-c2ccc(C(C)(C)C)cc2)cc1NC(=O)/C=C/C(=O)O`: 24.5% (active); for `N#Cc1ccc(C(=O)Nc2nc(-c3cccs3)c(C(=O)C(F)(F)F)s2)cc1`: -18.5%; for `O=[N+]([O-])c1cc(Cl)cc(/C=N/NC(=S)Nc2cc(S(=O)(=O)N3CCOCC3)ccc2Cl)c1O`: 66.5% (active).
As to `Cc1ccccc1NCC(=O)N/N=C\c1ccc([N+](=O)[O-])s1`, the inhibition was 33.8% (active).
As to `CC(=O)c1ccc(NC(=O)C2CC(=O)Nc3nc4ccccc4n32)cc1` (stereo unspecified), the inhibition was 32.8% (active).
As to `O=C(Nc1ccccc1C(F)(F)F)c1cc(-c2ccc(O)cc2)on1`, the inhibition is -10.9%.
`CC1=C/C(=N\OS(=O)(=O)c2ccccc2)C=CC1=O`: the inhibition was 16.7%.
The value for `CN1C(=O)c2ccccc2C(C(=O)NCCCN2CCCC2)C1c1c[nH]c2ccccc12` (stereo unspecified) was -0.85%; that for `COCCn1nnnc1C(c1ccccc1Cl)N1CCN(c2ccccc2OC)CC1` (stereo unspecified) was -5.71%; that for `Cc1cccc(OCC(O)CN2CCN(CCN3C(=O)c4cccc5cccc(c45)C3=O)CC2)c1C` (stereo unspecified) was 51.3% (active).
Regarding `CCn1c2ccccc2c2cc(NC(=O)Nc3ccc([N+](=O)[O-])cc3C)ccc21`, the inhibition was 16.4%.
As to `O=C(Nc1ccc2c(c1)CCC2)c1cccc(S(=O)(=O)Nc2ccccc2Cl)c1`, the inhibition was 7.5%.
Consider `COC(=O)c1ccc(NC(=O)CN(c2ccc(C)cc2)S(=O)(=O)c2c(C)n[nH]c2C)cc1`, for which the inhibition was 36.6% (active).
As to `O=C1/C(=C/c2coc3ccc(O)cc3c2=O)SC(=S)N1c1ccccc1`, the inhibition is 11.7%.
`O=C(c1cccs1)N1CCN(C(=O)N2CCOCC2)CC1`: the inhibition was 1.33%.

These data come from PubChem BioAssay AID1704 (The Scripps Research Institute Molecular Screening Center, 2009).
